# Data from the supplement of paper PMC8728848.
# Many of the other results were omitted from the sample, so the strongest signals are more common in it than they were.
# B1: SP15308B-bot-339-22-339 (Bacteroides ovatus) (protein)
# chain: NEWEDEQYEQYVSFKAPIASGSDGVTTIYVRYKDNGKVTYQLPIIVSGSTVNSQDRDIHIAVDKDTLKTLNIERFSLYRPELWYTEMEEDKYEFPETVHIPAGSCVELLNIDFNLQDIDMLEKWVLPLTIVDDGSYAYQSHPRKNYAKALLKVVPFNNYSGSYTASSMKVYTYINGKPDTNARTTDKRTGYVVDNNSIFFYAGLINEDMDKDMRKKYKINVHFKEDGTLDMKQDDPSNEMEFELIGTPTYSSTSVMDATRPYLERRYVQIMFEYDFQDFTYGGSGTEVIPIKYRVAGSMTLLRNINTQIPDEDQQIEW
# Assays:
# Experiment in all cases: glycan array binding signal (z-score within array); higher = stronger binding
# Conditions in all cases: glycan notation: IUPAC condensed, linker removed
# GalNAc(a1-3)Gal = molecular target: GalNAc(a1-3)Gal
# In short: (§1)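 Columns mapping to the same glycan were averaged after glycan names were converted to IUPAC-condensed notation. The data come from 3228 arrays in the Consortium for Functional Glycomics database, limited to those with an available protein sequence. Binding is reported as a within-array Z-score averaged across arrays of one protein sequence and across linkers.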
# Glc(a1-4)Glc = molecular target: Glc(a1-4)Glc
# In short: as §1
# GlcA(b1-3)Gal = molecular target: GlcA(b1-3)Gal
# In short: as §1
# [1] = molecular target: GlcNAc(a1-4)Gal(b1-4)GlcNAc(b1-3)Gal(b1-4)Glc
# In short: as §1
# [2] = molecular target: GlcNAc(a1-6)Gal(b1-4)GlcNAc
# In short: as §1
# [3] = molecular target: GlcNAc(b1-2)[GlcNAc(b1-4)]Man(a1-3)[GlcNAc(b1-4)][GlcNAc(b1-2)[GlcNAc(b1-6)]Man(a1-6)]Man(b1-4)GlcNAc(b1-4)[Fuc(a1-6)]GlcNAc
# In short: as §1
# [4] = molecular target: GlcNAc(b1-4)GlcNAc(b1-4)GlcNAc
# In short: as §1
# [5] = molecular target: GlcNAc(b1-4)GlcNAc(b1-4)GlcNAc(b1-4)GlcNAc(b1-4)GlcNAc
# In short: as §1
# Neu5Ac(a2-3)Gal = molecular target: Neu5Ac(a2-3)Gal
# In short: as §1
# [6] = molecular target: Neu5Ac(a2-3)Gal(b1-3)GlcNAc(b1-2)Man(a1-3)[Neu5Ac(a2-3)Gal(b1-3)GlcNAc(b1-2)Man(a1-6)]Man(b1-4)GlcNAc(b1-4)GlcNAc
# In short: as §1
# [7] = molecular target: Neu5Ac(a2-3)Gal(b1-3)]Neu5Ac(a2-3)Gal(b1-4)]GlcNAc
# In short: as §1
# [8] = molecular target: Neu5Ac(a2-3)Gal(b1-4)GlcNAc(b1-2)[Neu5Ac(a2-3)Gal(b1-4)GlcNAc(b1-4)]Man(a1-3)[GlcNAc(b1-4)][Neu5Ac(a2-3)Gal(b1-4)GlcNAc(b1-2)[Neu5Ac(a2-3)Gal(b1-4)GlcNAc(b1-6)]Man(a1-6)]Man(b1-4)GlcNAc(b1-4)GlcNAc
# In short: as §1
# [9] = molecular target: Neu5Ac(a2-3)Gal(b1-4)GlcNAc(b1-3)Gal(b1-4)GlcNAc(b1-3)GalNAc
# In short: as §1
# [10] = molecular target: Neu5Ac(a2-3)Gal(b1-4)[Fuc(a1-3)]GlcNAc(b1-3)GalNAc
# In short: as §1
# [11] = molecular target: Neu5Ac(a2-3)[GalNAc(b1-4)]Gal(b1-4)Glc
# In short: as §1
# [12] = molecular target: Neu5Ac(a2-6)Gal(b1-4)GlcNAc(b1-2)Man(a1-3)[Gal(b1-4)GlcNAc(b1-2)Man(a1-6)]Man(b1-4)GlcNAc(b1-4)GlcNAc
# In short: as §1
# [13] = molecular target: Neu5Ac(a2-6)Gal(b1-4)GlcNAc(b1-2)Man(a1-3)[Neu5Ac(a2-6)Gal(b1-4)GlcNAc(b1-2)Man(a1-6)]Man(b1-4)GlcNAc(b1-4)[Fuc(a1-6)]GlcNAc
# In short: as §1
# [14] = molecular target: Neu5Ac(a2-6)Gal(b1-4)GlcNAc(b1-2)Man(a1-6)Man(b1-4)GlcNAc(b1-4)GlcNAc
# In short: as §1
# [15] = molecular target: Neu5Ac(a2-6)Gal(b1-4)GlcNAc(b1-2)[Neu5Ac(a2-6)Gal(b1-4)GlcNAc(b1-6)]Man(a1-6)[Neu5Ac(a2-6)Gal(b1-4)GlcNAc(b1-2)Man(a1-3)][GlcNAc(b1-4)]Man(b1-4)GlcNAc(b1-4)GlcNAc
# In short: as §1
# [16] = molecular target: Neu5Ac(a2-6)Gal(b1-4)GlcNAc(b1-3)Gal(b1-4)GlcNAc(b1-3)Gal(b1-4)GlcNAc(b1-2)Man(a1-3)[Neu5Ac(a2-6)Gal(b1-4)GlcNAc(b1-3)Gal(b1-4)GlcNAc(b1-3)Gal(b1-4)GlcNAc(b1-2)Man(a1-6)]GalNAc
# In short: as §1
# [17] = molecular target: Neu5Ac(a2-6)Gal(b1-4)GlcNAc(b1-3)GalNAc
# In short: as §1
# [18] = molecular target: Neu5Ac(a2-6)GalNAc(b1-4)GlcNAc6S
# In short: as §1
# [19] = molecular target: Neu5Ac(a2-8)Neu5Ac(a2-3)[Gal(b1-3)GalNAc(b1-4)]Gal(b1-4)Glc
# In short: as §1
# [20] = molecular target: Neu5Ac(a2-8)Neu5Ac(a2-8)Neu5Ac(a2-3)Gal(b1-4)Glc
# In short: as §1
# [21] = molecular target: Neu5Gc(a2-3)Gal(b1-3)GlcNAc
# In short: as §1
# [22] = molecular target: Neu5Gc(a2-8)Neu5Gc(a2-3)Gal(b1-4)GlcNAc
# In short: as §1
binder,measurement,setting,value
B1,glycan array binding signal (z-score),GalNAc(a1-3)Gal,3.52
same,glycan array binding signal (z-score),Glc(a1-4)Glc,0.066
same,glycan array binding signal (z-score),GlcA(b1-3)Gal,0.229
same,glycan array binding signal (z-score),[1],-0.022
same,glycan array binding signal (z-score),[2],-0.154
same,glycan array binding signal (z-score),[3],-0.263
same,glycan array binding signal (z-score),[4],-0.544
same,glycan array binding signal (z-score),[5],-0.482
same,glycan array binding signal (z-score),Neu5Ac(a2-3)Gal,-0.692
same,glycan array binding signal (z-score),[6],-0.211
same,glycan array binding signal (z-score),[7],-0.519
same,glycan array binding signal (z-score),[8],-0.547
same,glycan array binding signal (z-score),[9],-0.308
same,glycan array binding signal (z-score),[10],2.38
same,glycan array binding signal (z-score),[11],-0.526
same,glycan array binding signal (z-score),[12],0.001
same,glycan array binding signal (z-score),[13],1.73
same,glycan array binding signal (z-score),[14],-0.086
same,glycan array binding signal (z-score),[15],-0.729
same,glycan array binding signal (z-score),[16],0.664
same,glycan array binding signal (z-score),[17],-0.409
same,glycan array binding signal (z-score),[18],-0.231
same,glycan array binding signal (z-score),[19],-0.005
same,glycan array binding signal (z-score),[20],-0.189
same,glycan array binding signal (z-score),[21],-0.652
same,glycan array binding signal (z-score),[22],-0.454
